According to PubChem BioAssay (NCATS):
Inconclusive results are not listed. A number with no mark means an inactive call. The source made the active and inactive calls. The call rests on the fitted dose curve; in most records, active means well fitted cell-killing curve with a large enough effect; inconclusive means small, poorly fitted or top-dose-only effect, or effect the other way; inactive means no such curve, though single readings can be large or run the other way.

Assay: Quantitative High-Throughput drug screen in 47 multiple myeloma cell lines against the NCATS MIPE library collection: ARP1_JJKsccF8 cell viability assay (AID 1918928; further: nearly all actives have a fitted effect of over 40% in size)
Conditions: ARP1 myeloma cells viability, CellTiter-Glo ATP, 48 h; series mostly up to 45.8 µM; viability: at the top concentration
Source text: PI: Beverly A. Mock Ph.D.
Laboratory of Cancer Biology and Genetics,
Center for Cancer Research, National Cancer Institute,
National Institute of Health, Bethesda, Maryland
Drug resistance and disease progression are common in multiple myeloma (MM) patients, underscoring the need for new therapeutic combinations. […] We hypothesized that effective combinations would reduce MYC expression and enhance p16 activity. […] These preclinical data identify potentially useful drug combinations for evaluation in drug-resistant MM and reveal potential mechanisms of combined drug sensitivity.
Described herein is the primary MIPE qHTS used to cherrypick compounds. Validated compounds were then further tested for potential synergistic activiy.
[1] Peat TJ, Gaikwad SM, Dubois W, Gyabaah-Kessie N, Zhang S, Gorjifard S, Phyo Z, Andres M, Hughitt VK, Simpson RM, Miller MA, Girvin AT, Taylor A, Williams D, D'Antonio N, Zhang Y, Rajagopalan A, Flietner E, Wilson K, Zhang X, Shinn P, Klumpp-Thomas C, McKnight C, Itkin Z, Chen L, Kazandijian D, Zhang J, Michalowski AM, Simmons JK, Keats J, Thomas CJ, Mock BA. Drug combinations identified by high-throughput screening promote cell cycle transition and upregulate Smad pathways in myeloma. Cancer Lett. 2023 Aug 1;568:216284. doi: 10.1016/j.canlet.2023.216284. Epub 2023 Jun 24. PMID: 37356470; PMCID: PMC10408729.
SEQUENCE No. (e.g., 1, 2, 3, etc.); […] (e.g., Cells, Incubation, Reagent, etc.); VALUE and DESCRIPTION.
1; Cells; 5 uL; white, solid bottom 1536-well Greiner assay plate.
2; Compounds; 23 nL; Kalypsis pin tool (Wako USA) equipped with a 1536-well pin head to transfer to the assay plates.
3; Incubation; 48 hours; 37C incubation.
4; Reagent;5uL; CellTiter Glo (Promega).
5; Detector; 425V; Luminescence; Viewlux PerkinElmer.
NOTES (numbers refer to Sequence numbers above)
1. The cell-based screening methods employed in this study were like those previously published. Briefly, the corresponding myeloma cell lines were screened in 1,536-well plates with 500 cells, 5-uL per well for inhibition of cell viability (assessed by measuring ATP levels with CellTiterGlo).
2. NCATS MIPE 4.0 library of approved and investigational drugs were added using the Kalypsis pin tool. Wells treated with DMSO only for 100% viability and media only cells for 0% viability were used as controls.
3. The assay plates were covered and incubated for 48 hours in a 37C, 5% CO2 incubator with controlled humidity.
4. After 48 hours, CellTilter-GloTM luminescent substrate mix (Promega) reagent was added to the assay plate and plates we incubated for 5 min at room temperature.
5. Signal was measured as median relative luminescence units on a ViewLux (PerkinElmer) multiplate reader.
[1] Heske CM, Davis MI, Baumgart JT, Wilson K, Gormally MV, Chen L, Zhang X, Ceribelli M, Duveau DY, Guha R, Ferrer M, Arnaldez FI, Ji J, Tran HL, Zhang Y, Mendoza A, Helman LJ, Thomas CJ. Matrix Screen Identifies Synergistic Combination of PARP Inhibitors and Nicotinamide Phosphoribosyltransferase (NAMPT) Inhibitors in Ewing Sarcoma. Clin Cancer Res. 2017 Dec 1;23(23):7301-7311. doi: 10.1158/1078-0432.CCR-17-1121. Epub 2017 Sep 12. PMID: 28899971; PMCID: PMC6636827.
Potency means the concentration at half of the fitted maximal effect.

Structure (SMILES) | Potency | viability
COC(=O)c1ccc2c(C(=Nc3ccc(N(C)C(=O)CN4CCN(C)CC4)cc3)c3ccccc3)c(O)[nH]c2c1 | 23.5 µM (active) | –
Cc1ccc(C(=O)Nc2ccc(CN3CCN(C)CC3)c(C(F)(F)F)c2)cc1C#Cc1cnc2cccnn12 | 1.66 µM (active) | –
Cc1cc(Nc2cc(NC(=O)c3c(Cl)cccc3Cl)ccn2)nc(N)n1 | 0.296 µM (active) | –
CC=CC1=C(C(=O)O)N2C(=O)[C@H](NC(=O)[C@H](N)c3ccc(O)cc3)[C@@H]2SC1 | – | 117%
CC1(C)O[C@@H]2C[C@@H]3[C@H]4C[C@@H](F)C5=CC(=O)C=C[C@]5(C)[C@@]4(F)[C@@H](O)C[C@]3(C)[C@]2(C(=O)CO)O1 | 0.0074 µM (active) | –
C1=CCOCc2cc(ccc2OCCN2CCCC2)Nc2nccc(n2)-c2cccc(c2)OCC1 | 1.66 µM (active) | –
Cc1ccc(C(=O)Nc2cccc(C(F)(F)F)c2)cc1-c1ccc2nc(NCCN3CCOCC3)ncc2c1 | 8.33 µM (active) | –
Cc1cc(Nc2cc(N3CCN(C)CC3)nc(Sc3ccc(NC(=O)C4CC4)cc3)n2)n[nH]1 | 7.43 µM (active) | –
CC=C1NC(=O)[C@H]2CSSCCC=C[C@H](CC(=O)N[C@H](C(C)C)C(=O)N2)OC(=O)[C@H](C(C)C)NC1=O | 0.0264 µM (active) | –
O=C(O)Cn1nnc(-c2cc(N3CCC(Oc4cc(F)ccc4Br)CC3)no2)n1 | – | 120%
COc1cc2c(Oc3ccc(-c4cnc(Nc5ccc(F)cc5)n(C)c4=O)cc3F)ccnc2cc1OCCCN1CCOCC1 | 8.33 µM (active) | –
COc1cc2c(Nc3ccc(NC(=O)c4ccccc4)cc3)ncnc2cc1OCCCN1CCOCC1 | 20.9 µM (active) | –
CC[C@@]1(O)C(=O)OCc2c1cc1n(c2=O)Cc2cc3cc(O)ccc3nc2-1 | 0.418 µM (active) | –
O=C(NC1CCNCC1)c1[nH]ncc1NC(=O)c1c(Cl)cccc1Cl | 0.372 µM (active) | –
O=C(O)c1ccc2c(c1)nc(Nc1cccc(Cl)c1)c1ccncc12 | 9.35 µM (active) | –
Nc1cccc(-c2cc3c(Oc4cccc(O)c4)ncnc3[nH]2)c1 | 20.9 µM (active) | –
CCCCCCCCCC(=O)N[C@@H](Cc1c[nH]c2ccccc12)C(=O)N[C@H](CC(N)=O)C(=O)N[C@@H](CC(=O)O)C(=O)N[C@@H]1C(=O)NCC(=O)N[C@@H](CCCN)C(=O)N[C@@H](CC(=O)O)C(=O)N[C@H](C)C(=O)N[C@@H](CC(=O)O)C(=O)NCC(=O)N[C@H](CO)C(=O)N[C@@H]([C@@H](C)CC(=O)O)C(=O)N[C@@H](CC(=O)c2ccccc2N)C(=O)O[C@@H]1C | – | 129%
NC1(Cc2ccc(Cl)cc2)CCN(c2ncnc3[nH]ccc23)CC1 | 2.96 µM (active) | –
C=CC(=O)Nc1cc2c(Nc3ccc(F)c(Cl)c3)ncnc2cc1C#CC(C)(C)N1CCN(C)CC1 | 5.9 µM (active) | –
Nc1nc(-c2nn(Cc3ccccc3F)c3ncccc23)nc(N)c1N1CCOCC1 | – | 98%

Structure (SMILES) | Potency | viability
CCn1cc(-c2ccnc3[nH]c(-c4cccc(CN(C)C)c4)cc23)c(-c2ccc(NC(=O)N(C)C)cc2)n1 | 5.9 µM (active) | –
CCCNC(=O)Nc1ccc(Oc2ncnc3cc(OC)c(OC)cc23)cc1Cl | – | 70.1%
C[C@@H]1CN(CC(=O)Nc2ccc3c(c2)Cc2cccc(-c4cc(=O)cc(N5CCOCC5)o4)c2S3)C[C@H](C)O1 | 9.35 µM (active) | –
O=C(c1cncc(Br)c1)N1CCC(N2CCCC2)CC1 | 16.6 µM (active) | –
O=C(O)[C@H](Cc1c[nH]c2ccccc12)N1C(=O)c2ccccc2C1=O | – | 117% [at 92.2 µM]
Nc1ccccc1NC(=O)c1ccc(CNC(=O)OCc2cccnc2)cc1 | 1.32 µM (active) | –
NCC(=O)Nc1ccc(-n2nc(C(F)(F)F)cc2-c2ccc3c(ccc4ccccc43)c2)cc1 | 23.5 µM (active) | –
CCC[C@H](NC(=O)C(C#N)=Cc1cccc(Br)n1)c1ccccc1 | 4.18 µM (active) | –
CC(C)CC(=O)Nc1n[nH]c2c1CN(C(=O)C1CCN(C)CC1)C2(C)C | 1.05 µM (active) | –
COC(=O)Nc1ccc(-c2nc(N3CCOCC3)c3cnn(C4CCN(Cc5cccnc5)CC4)c3n2)cc1 | 0.0743 µM (active) | –
O=C1CCC[C@@H]2[C@H]3CCC[N+]4([O-])CCC[C@@H](CN12)[C@@H]34 (stereo not given in full) | – | 109%
NC(=O)Nc1cc(-c2cccc(F)c2)sc1C(=O)N[C@H]1CCCNC1 | 3.72 µM (active) | –
COc1ccc(OC)c(-c2nnc3ccc(-c4ccc(OC)c(O[C@@H]5CCOC5)c4)nn23)c1 | 18.7 µM (active) | –
CC1(O)CC(c2nc(-c3ccc4ccc(-c5ccccc5)nc4c3)c3c(N)nccn23)C1 (stereo not given) | 5.9 µM (active) | –
Cc1cc(CN2CCN(c3c(Br)cnc4nc(-c5ccc(N6CCN(C)CC6)cc5)[nH]c34)CC2)no1 | 14.8 µM (active) | –
O=C(Nc1cc(C(F)(F)F)cc(C(F)(F)F)c1)c1cc(Cl)ccc1O | 1.05 µM (active) | –
O=C(CCCCCCNC(=O)c1cnc(N(c2ccccc2)c2ccccc2)nc1)NO | 2.96 µM (active) | –
COc1ccc(CC2SC(=O)NC2=O)cc1C(=O)NCc1ccc(C(F)(F)F)cc1 (stereo not given) | – | 119%
Cc1ccc(-c2ncn(-c3ccc(Nc4nccc(-c5cccc(N6CCOCC6)c5)n4)cc3)n2)cn1 | 0.166 µM (active) | –
CN(C)CCCN=c1c2ccccc2n(C)c2[nH]c(=O)n(C)c(=O)c12 | 18.7 µM (active) | –
